Positions count from the first letter of the chain named.

Common to all, as to assay: protein-binding microarray (PBM); PBM: ~300 nM protein, 6 mM HEPES pH 7.8, 80 mM KCl, 0.5 mM EDTA, 0.5 mM EGTA, 6% glycerol, 35 ng/ul poly-dIdC, 1% milk, 1 h, room temperature; Ap Aiptasia and Nv Nematostella (sea anemones) / Co Capsaspora / Aq Amphimedon (sponge) / Dm Drosophila / Hu human; RHD is the Rel homology domain; high values mean tight binding
Holding throughout (settings): dsDNA, one strand shown

Experiment [1] addresses T1, GST-Ap-NF-kB RHD (Exaiptasia pallida (Aiptasia), UniProt A0A913YAJ5 2-422).
T1 sequence: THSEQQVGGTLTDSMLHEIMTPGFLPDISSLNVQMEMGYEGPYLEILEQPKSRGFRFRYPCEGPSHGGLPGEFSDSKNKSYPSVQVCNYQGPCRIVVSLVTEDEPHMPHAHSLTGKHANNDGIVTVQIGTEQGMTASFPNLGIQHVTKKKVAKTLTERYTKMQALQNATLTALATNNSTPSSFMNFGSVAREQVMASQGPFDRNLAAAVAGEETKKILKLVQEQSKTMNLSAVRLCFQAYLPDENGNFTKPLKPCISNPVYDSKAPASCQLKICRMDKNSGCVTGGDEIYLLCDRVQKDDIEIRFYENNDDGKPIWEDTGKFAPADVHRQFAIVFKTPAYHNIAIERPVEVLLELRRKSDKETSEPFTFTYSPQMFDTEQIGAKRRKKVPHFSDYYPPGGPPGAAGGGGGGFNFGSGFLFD

In experiment [2] the target is T2, GST-Nv-NF-kB (Cys allele) (Nematostella vectensis, UniProt E5G601 2-411).
T2 sequence: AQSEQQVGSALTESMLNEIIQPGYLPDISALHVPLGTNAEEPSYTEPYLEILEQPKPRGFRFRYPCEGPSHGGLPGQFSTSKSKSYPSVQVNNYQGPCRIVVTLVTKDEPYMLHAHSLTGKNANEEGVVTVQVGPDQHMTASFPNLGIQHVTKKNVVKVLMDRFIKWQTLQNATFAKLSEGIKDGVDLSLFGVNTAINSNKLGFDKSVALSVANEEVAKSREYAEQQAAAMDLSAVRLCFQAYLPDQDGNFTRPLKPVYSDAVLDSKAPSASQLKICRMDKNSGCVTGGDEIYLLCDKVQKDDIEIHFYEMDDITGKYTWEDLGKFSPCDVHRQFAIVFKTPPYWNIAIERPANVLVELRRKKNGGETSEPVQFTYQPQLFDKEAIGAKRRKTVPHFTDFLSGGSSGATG

Experiment [3] has as its target T3, GST-Nv-NF-kB (Ser allele) (Nematostella vectensis, UniProt A7UNT2 2-411).
T3 sequence: T2 sequence with Q21R, C66S, S207N, E215Q, V217A, E225K, A268E, D399E

For experiment [4], the target named is T4, GST-Co-NF-kB (Capsaspora owczarzaki, UniProt F1ARL5 200-546).
T4 sequence: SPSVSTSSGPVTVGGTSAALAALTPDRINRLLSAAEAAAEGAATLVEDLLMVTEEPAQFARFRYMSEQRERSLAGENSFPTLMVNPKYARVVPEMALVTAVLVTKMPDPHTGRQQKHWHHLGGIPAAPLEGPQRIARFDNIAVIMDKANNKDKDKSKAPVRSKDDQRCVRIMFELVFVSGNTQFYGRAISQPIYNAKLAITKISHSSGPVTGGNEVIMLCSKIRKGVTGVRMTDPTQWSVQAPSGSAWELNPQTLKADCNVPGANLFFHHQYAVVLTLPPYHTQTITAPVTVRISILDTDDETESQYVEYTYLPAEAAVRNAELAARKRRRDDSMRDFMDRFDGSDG

In experiment [5] the target is T5, GST-Dm-Relish (Drosophila melanogaster, UniProt Q94527 99-473).
T5 sequence: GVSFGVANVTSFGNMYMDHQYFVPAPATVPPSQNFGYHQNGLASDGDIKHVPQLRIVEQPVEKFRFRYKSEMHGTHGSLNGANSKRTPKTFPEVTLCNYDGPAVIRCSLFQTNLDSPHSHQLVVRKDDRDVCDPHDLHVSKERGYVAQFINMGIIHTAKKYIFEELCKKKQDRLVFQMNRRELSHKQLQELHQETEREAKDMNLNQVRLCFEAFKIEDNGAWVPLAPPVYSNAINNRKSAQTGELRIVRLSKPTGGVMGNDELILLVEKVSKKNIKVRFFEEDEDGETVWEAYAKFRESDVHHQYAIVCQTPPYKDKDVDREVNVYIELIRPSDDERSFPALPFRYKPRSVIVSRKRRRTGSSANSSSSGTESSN

Experiment [6] deals with T6, GST-Aq-NF-kB (Amphimedon queenslandica, UniProt A9Y5G7 2-389).
T6 sequence: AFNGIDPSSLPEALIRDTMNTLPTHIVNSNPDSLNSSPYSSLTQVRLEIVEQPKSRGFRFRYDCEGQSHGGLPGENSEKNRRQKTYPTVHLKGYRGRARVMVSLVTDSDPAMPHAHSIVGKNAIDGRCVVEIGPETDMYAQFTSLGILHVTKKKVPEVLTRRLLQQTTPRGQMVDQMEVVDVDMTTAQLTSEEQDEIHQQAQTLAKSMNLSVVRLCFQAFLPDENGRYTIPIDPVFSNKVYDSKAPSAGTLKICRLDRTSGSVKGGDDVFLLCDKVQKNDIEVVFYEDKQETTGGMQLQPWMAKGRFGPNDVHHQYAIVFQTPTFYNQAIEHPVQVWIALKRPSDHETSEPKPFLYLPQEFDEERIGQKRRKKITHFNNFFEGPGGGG

Experiment [7] addresses GST-Hu-p50 (Homo sapiens, UniProt P19838 7-356).

Chain of GST-Hu-p50 (P19838 7-356): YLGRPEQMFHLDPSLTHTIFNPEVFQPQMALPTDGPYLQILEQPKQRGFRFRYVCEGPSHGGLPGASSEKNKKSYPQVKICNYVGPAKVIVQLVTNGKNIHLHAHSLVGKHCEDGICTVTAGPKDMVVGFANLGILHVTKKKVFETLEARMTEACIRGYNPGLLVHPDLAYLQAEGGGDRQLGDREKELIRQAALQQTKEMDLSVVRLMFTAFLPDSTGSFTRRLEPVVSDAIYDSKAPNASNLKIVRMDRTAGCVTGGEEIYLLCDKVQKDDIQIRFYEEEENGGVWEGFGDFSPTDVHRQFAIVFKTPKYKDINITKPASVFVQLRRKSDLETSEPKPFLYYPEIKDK

Turning to “CCGATTAACATCAGGGAATCACATGATGTTAATCGGGTCTTGATTCGCTTGACGCTGCTG”, the binding signal came to 1.95 z-score in experiment [1]; 2.66 z-score in experiment [2]; 2.47 z-score in experiment [3]; 2.22 z-score in experiment [4]; 9.15 z-score in experiment [5]; 3.28 z-score in experiment [6]. Moreover, the binding signal in experiment [7] amounted to 1.14 z-score.
Consider “CCGATTAACATCAGGGGGGTTTATGATGTTAATCGGGTCTTGATTCGCTTGACGCTGCTG”, for which the binding signal in experiment [1] amounted to 7.17 z-score; in experiment [2], 5.54 z-score; in experiment [3], 6.69 z-score; in experiment [4], 4.39 z-score; in experiment [5], 8.97 z-score; in experiment [6], 6.15 z-score. In experiment [7], this sequence gave a binding signal of 6.31 z-score.
Take “CCGATTAACATCAGGGAAAATAATGATGTTAATCGGGTCTTGATTCGCTTGACGCTGCTG”: the binding signal in experiment [1] is 3.42 z-score; in experiment [2], 6.84 z-score; in experiment [3], 8.05 z-score; in experiment [4] it was 5.52 z-score; in experiment [5] it was 2.1 z-score; in experiment [6] it was 4.47 z-score. In experiment [7], the binding signal amounted to 4.74 z-score.
Take “CCGATTAACATCAAAAAACCACCTGATGTTAATCGGGTCTTGATTCGCTTGACGCTGCTG”: the binding signal in experiment [1] is 4.79 z-score; in experiment [2] it was 5.1 z-score; in experiment [3] it was 7.1 z-score; in experiment [4], 1.37 z-score; in experiment [5], 8.7 z-score; in experiment [6] it was 5.41 z-score. The sequence also came in with a binding signal in experiment [7] of 6.81 z-score.
As to “CCGATTAACATCAAAATACCCCGTGATGTTAATCGGGTCTTGATTCGCTTGACGCTGCTG”, the binding signal in experiment [1] was found to be 6.29 z-score; in experiment [2], 5.39 z-score; in experiment [3] it was 5.69 z-score; in experiment [4], 5.77 z-score; in experiment [5], 5.44 z-score; in experiment [6], 5.69 z-score. Moreover, the binding signal in experiment [7] turned out to be 5.49 z-score.
As for “CCGATTAACATCAACGAATTCCCTGATGTTAATCGGGTCTTGATTCGCTTGACGCTGCTG”, the binding signal in experiment [1] was 2.81 z-score; in experiment [2], 4.07 z-score; in experiment [3] it was 4.93 z-score; in experiment [4], 2.64 z-score; in experiment [5], 2.28 z-score; in experiment [6] it was 3.08 z-score. In experiment [7], this sequence showed a binding signal of 3.08 z-score.
Consider “CCGATTAACATCAAGGGAACTCCTGATGTTAATCGGGTCTTGATTCGCTTGACGCTGCTG”, for which the binding signal in experiment [1] turned out to be 3.72 z-score; in experiment [2] it was 3.17 z-score; in experiment [3], 1.27 z-score; in experiment [4], 1.28 z-score; in experiment [5], 5.67 z-score; in experiment [6], 4.45 z-score. In experiment [7], this sequence came in with a binding signal of 2.28 z-score.
Regarding “CCGATTAACATCAGGGGATTGGATGATGTTAATCGGGTCTTGATTCGCTTGACGCTGCTG”, the binding signal came to 4.77 z-score in experiment [1]; 4.99 z-score in experiment [2]; 6.52 z-score in experiment [3]; 2.06 z-score in experiment [4]; 2.73 z-score in experiment [5]; 3.69 z-score in experiment [6]. In addition, the binding signal in experiment [7] came out at 4.98 z-score.
On to “CCGATTAACATCAGGTATCCCCATGATGTTAATCGGGTCTTGATTCGCTTGACGCTGCTG”, for which the binding signal in experiment [1] was 5.17 z-score; in experiment [2], 3.31 z-score; in experiment [3] it was 4.07 z-score; in experiment [4], 3.11 z-score; in experiment [5], 5 z-score; in experiment [6], 3 z-score. This sequence also returned a binding signal in experiment [7] of 3 z-score.
Turning to “CCGATTAACATCAAGGGGTTCCCTGATGTTAATCGGGTCTTGATTCGCTTGACGCTGCTG”, the binding signal in experiment [1] came to 4.99 z-score; in experiment [2], 3.32 z-score; in experiment [3] it was 2.15 z-score; in experiment [4] it was 2.13 z-score; in experiment [5], 9.46 z-score; in experiment [6] it was 5.11 z-score. Also, the binding signal in experiment [7] came to 3.25 z-score.
For the sequence “CCGATTAACATCAGGGGATTAACTGATGTTAATCGGGTCTTGATTCGCTTGACGCTGCTG”, the binding signal in experiment [1] is 5.48 z-score; in experiment [2] it was 6.31 z-score; in experiment [3], 7.11 z-score; in experiment [4], 2.99 z-score; in experiment [5] it was 8.54 z-score; in experiment [6], 5.82 z-score. The sequence also registered a binding signal in experiment [7] of 4.93 z-score.
Turning to “CCGATTAACATCAGGGGAACACCTGATGTTAATCGGGTCTTGATTCGCTTGACGCTGCTG”, the binding signal worked out at 6.84 z-score in experiment [1]; 6.62 z-score in experiment [2]; 6.14 z-score in experiment [3]; 5.77 z-score in experiment [4]; 9.19 z-score in experiment [5]; 7.92 z-score in experiment [6]. Further, the binding signal in experiment [7] was determined as 4.87 z-score.

Source of the values: paper PMC5700166.
